IL1B secr inh: qHTS for Inhibitors of Inflammasome Signaling: IL-1-beta AlphaLISA Primary Screen; THP-1 LPS/ATP IL-1B secretion, AlphaLISA, 16 h; stronger effect = lower value; activity change, % at 57.5 µM; 360,000 compounds, 4.7% hits; in the data active = activity change below about -50%; inconclusive = mostly about -30% to -49%
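Secreted IL-1B measured by AlphaLISA bead assay after 16 h compound exposure of THP-1 cells; compounds (final up to 57.5 uM) added 1 h before LPS (250 ng/mL) and ATP (1.25 mM) stimulation; lower signal means less secretion.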
TDP1 cell CPT: qHTS for Inhibitors of human tyrosyl-DNA phosphodiesterase 1 (TDP1): qHTS in cells in presence of CPT; chicken DT40 Tdp1-/-;hTDP1 cells + 20 nM CPT, ATP luminescence, 48 h; 420,000 compounds, 12% hits; Potency, µM (highest dose often 46.2 µM), for the others: at the top dose activity change, negative = growth inhibition, usual class: inhibitors; note: potency is the fitted concentration of half-maximal effect; nearly all actives have a fitted effect of over 55% in size
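Cell growth measured by CellTiter-Glo luminescence after a minimum 48 h, 37 C compound exposure with 20 nM CPT in Tdp1-knockout DT40 cells stably expressing hTDP1, seeded 400/well; qHTS titration format.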
12-LOX inh: Primary qHTS assay for inhibitors of human arachidonate 12S-lipoxygenase (ALOX12): Round 2. Polyunsaturated fatty acid lipoxygenase ALOX12 (Homo sapiens), P18054. purified 12hLO, xylenol orange hydroperoxide absorbance. Potency, µM (series often up to 108 µM), without a hit: top-dose activity change, negative = inhibition, usual class: inhibitors. 580,000 compounds, 1.1% hits; note: potency is the fitted concentration of half-maximal effect
Target sequence (P18054 whole entry, looked up): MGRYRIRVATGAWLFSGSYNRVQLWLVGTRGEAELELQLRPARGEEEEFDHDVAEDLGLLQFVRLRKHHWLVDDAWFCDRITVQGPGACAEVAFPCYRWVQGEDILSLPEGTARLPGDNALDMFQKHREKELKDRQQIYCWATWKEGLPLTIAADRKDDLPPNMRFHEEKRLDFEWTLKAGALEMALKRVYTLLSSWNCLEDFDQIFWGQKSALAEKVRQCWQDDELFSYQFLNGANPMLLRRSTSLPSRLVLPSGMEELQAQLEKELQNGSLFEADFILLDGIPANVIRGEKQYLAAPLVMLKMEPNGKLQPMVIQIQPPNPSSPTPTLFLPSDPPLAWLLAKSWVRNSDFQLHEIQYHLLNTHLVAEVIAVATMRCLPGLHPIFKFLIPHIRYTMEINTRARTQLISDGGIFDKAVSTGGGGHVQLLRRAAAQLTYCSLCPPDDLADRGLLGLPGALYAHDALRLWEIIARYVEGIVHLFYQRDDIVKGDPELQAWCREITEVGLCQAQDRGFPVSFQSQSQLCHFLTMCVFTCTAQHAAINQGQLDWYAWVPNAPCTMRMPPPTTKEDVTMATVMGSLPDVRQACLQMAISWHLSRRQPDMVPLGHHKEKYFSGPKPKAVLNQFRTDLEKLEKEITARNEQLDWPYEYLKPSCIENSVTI
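Purified human 12hLO at 150 nM in 25 mM Hepes, 0.01% Triton X-100, pH 7.0, preincubated 15 min at room temperature with compound. Reaction started with 40 uM arachidonic acid, 30 min at room temperature. Hydroperoxide measured by Fe-xylenol orange, 573/405 nm absorbance ratio.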
HT1080-NT tox: qHTS for induction of synthetic lethality in tumor cells producing 2HG: qHTS for the HT-1080-NT fibrosarcoma cell line; HT-1080-NT fibrosarcoma viability, CellTiter-Glo ATP luminescence, 48 h; Potency, µM (doses to about 46.1 µM), inactives show at the top dose activity, negative = less viability, most hits filed as cytotoxic; 360,000 compounds, 1.6% hits; AID 686970, 2013;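 note: NT is the 2HG producing partner of a matched IDH1 knockdown line; potency is the fitted concentration of half-maximal effect; 0% = DMSO-treated cells and -100% = media-only wells without cells; nearly all actives have a fitted effect of over 55% in size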
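Compounds were tested in concentration-response format on HT-1080-NT cells for 48 hours at 37 degrees C. Cell viability came from CellTiter-Glo luminescence; curves were classified by r2, response magnitude and activity.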
DT40 TDP1 no CPT: qHTS for Inhibitors of human tyrosyl-DNA phosphodiesterase 1 (TDP1): qHTS in cells in absence of CPT; DT40 Tdp1-/- hTDP1 cells, no CPT, ATP luminescence, 48 h; Potency, µM (doses to about 46.2 µM), for inactives: at the top dose activity change, negative = growth inhibition, hits mostly inhibitors; 420,000 compounds, 15% hits; AID 686978, 2013; note: potency is the fitted concentration of half-maximal effect; nearly all actives have a fitted effect of over 55% in size
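Compound effects on proliferation are scored in DT40 Tdp1-/-;hTDP1 cells in the absence of CPT. ATP levels (CellTiter-Glo luminescence) are recorded after a ≥48 hr, 37 °C incubation.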
HT1080 IDH1KD tx: qHTS for induction of synthetic lethality in tumor cells producing 2HG: qHTS for the HT-1080-IDH1KD cell line | HT-1080 IDH1 knockdown viability, ATP luminescence, 48 h | Potency, µM (titrated, usually from 46.1 µM), for inactives: at the highest dose activity, negative = toxicity, most hits filed as cytotoxic | 360,000 compounds, 2% hits | AID 686971, 2013;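 note: potency is the fitted concentration of half-maximal effect; 0% = DMSO wells and -100% = cell-free medium wells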
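Using the IDH1-knockdown HT-1080 line run in the same batch and compound series as the NT line, viability after 48 h at 37 °C was determined by CellTiter-Glo luminescence and expressed as % activity.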
Starred values were filed as active, the others as inactive; i = inactive; ? = inconclusive; nt = no result given; [ ] = dose if it differs, or a comment. This is one part of a sample in which hits are shown more often than they occur. Unless noted, calls come from the whole dose curve; as a rule, active = well fitted curve in the direction sought with a large enough effect; inconclusive = small, poorly fitted or top-dose-only effect, or another doubt; inactive = no such curve, though single readings can be large; an effect the other way counts as inactive or inconclusive. Unless noted, % is set by controls: 0 for no effect and ±100 for the full control effect.

SMILES	IL1B secr inh	TDP1 cell CPT	12-LOX inh	HT1080-NT tox	DT40 TDP1 no CPT	HT1080 IDH1KD tx
CCCC1CCc2c(sc(N)c2C(N)=O)C1 (stereo not given)	-9	16µM*	?	11%	21µM*	20%
O=S1(=O)CCN(C2CCCCC2)c2c(F)nc(F)c(Cl)c21	nt	nt	-9%	nt	nt	nt
CC(C)CCN1CCc2c(n(Cc3cccnc3)n(CCc3ccccc3)c2=O)C1	nt	nt	2%[176 µM]	nt	nt	nt
O=[S+]([O-])(c1ccccc1)N1CCC2(CC(c3cccc(C(F)(F)F)c3)=NO2)C1 (stereo not given)	nt	nt	0%[6.33 µM]	nt	nt	nt
COc1ccc(CCNC(=O)c2cc3cc(F)ccc3nc2C)cc1OC	44	21µM*	i	6%	9.2µM*	4%
Cc1ccc(S(=O)(=O)Nc2cc(C)cn(Cc3ccccc3)c2=O)cc1	9	21µM*	-6%	-19%	16µM*	-12%
O=C(Nc1cccc(NC(=O)c2ccccc2F)c1)c1ccccc1	-54*	?	21%	-8%	?	-1%
COc1cc(C#N)ccc1OCc1ccc(OC(F)F)c(OC)c1	nt	nt	-4%	nt	nt	nt
CN1CCC(N[C@H]2C[C@@H](Cc3cc(CN(C)Cc4ccccc4)on3)C2(C)C)CC1	nt	nt	20%[176 µM]	nt	nt	nt
Cc1ccc(C)c(NC(=O)CSc2nc3c([nH]c4ccccc43)c(=O)n2-c2ccc(F)cc2)c1	nt	15µM*	-19%	nt	13µM*	nt
O=c1[nH]c(Nc2ccccn2)cc2ccccc12	24	?	?	7%	?	2%
COc1ccc(NC(=O)CN(C)C(=O)Cc2n[nH]c(=O)c3ccccc23)cc1	31	9.2µM*	6%	-15%	-10%	-6%
CCc1ccc(S(=O)(=O)c2cn(Cc3ccc(OC)cc3)c3cc(OC)c(OC)cc3c2=O)cc1	nt	?	3%	nt	?	nt
Cn1sc(NC(=O)c2ccccc2Cl)nc1=O	38	-3%	45µM*	12%	-4%	6%
COC(=O)CCn1[nH]c(=O)c2ccccc2c1=O	-13	19%	-30%	9%	-11%	29%
Cc1c(Cl)cccc1NC(=O)NCCOCCn1c(=O)oc2ccccc21	nt	8.2µM*	-9%	nt	7.3µM*	nt
COc1cccc(C(C)(O)c2nc(-c3cnc4ccccc4c3)cs2)c1 (stereo not given)	23	16µM*	0%	-20%	18µM*	?
CC(=O)N1c2ccc(C)cc2Sc2c1ccc1ccccc21	17	-17%	-15%	?	?	-25%
CCN1CCc2c(sc(N)c2C#N)C1	14	?	49%	7%	23µM*	9%
Cc1cccc(NC(=S)NC2CCCC2)c1C	-1	1%	?	5%	0%	-2%
CNC1[C@@H]2CC3C[C@H]1CC(O)(C3)C2 (stereo not given in full)	nt	nt	-3%	nt	nt	nt
O=C(c1ccc2ncsc2c1)N(Cc1ccccc1)Cc1ccco1	nt	nt	-16%	nt	nt	nt
CC(C)c1ccccc1NC(=O)c1cnc2ccccc2n1	nt	nt	-17%	nt	nt	nt
O=C(O)CCc1conc1-c1cccc(F)c1	nt	nt	14%	nt	nt	nt
CCN(CC)c1ccc(/C=N/NC(=S)NCc2ccc(OC)cc2)cc1	?	-17%	?	-8%	?	-18%
SMILES	IL1B secr inh	TDP1 cell CPT	12-LOX inh	HT1080-NT tox	DT40 TDP1 no CPT	HT1080 IDH1KD tx
CCc1ccc(N2C=C(C(=O)OC)C(c3cccc4ccccc34)C(C#N)=C2N)cc1 (stereo not given)	-10	13µM*	?	?	8.2µM*	?
CCOCC(=O)Nc1nnc(COc2ccc(Cl)cc2)s1	-15	16µM*	?	-6%	23µM*	-14%
Cc1ccc(-c2csc(NCCn3c(C(F)(F)F)nc4ccccc43)n2)cc1	50	?	-10%	?	?	-25%
O=[N+]([O-])c1ccccc1S(=O)(=O)NC1CCCCCCC1	4	-22%	-14%	-5%	16µM*	-3%
Cc1ccc(S(=O)(=O)N2CCN(c3nc(-c4ccnnc4)nc4ccccc34)CC2)cc1	nt	?	nt	4%	16µM*	11%
Nc1ccc2c(C(F)(F)F)cc(C(F)(F)F)nc2n1	62	3%	-20%	1%	-7%	0%
Cc1noc(C)c1-c1cc(-c2ccccc2F)cn2cncc12	nt	nt	1%[176 µM]	nt	nt	nt
COc1ccc(Cl)cc1-c1ccc2c(c1)C(=O)N1CC[C@H](NC(=O)c3cccs3)[C@H]1C(=O)N2	nt	nt	-5%	nt	nt	nt
OC(Cc1ccc2ccccc2n1)c1ccccc1 (stereo not given)	nt	0%	nt	nt	?	nt
CCN(CC(=O)Nc1ccccc1OC)C(=O)c1cc(-c2ccccc2)nn1-c1ccccc1	-10	21µM*	-17%	?	?	?
CC(C)(C)OC(=O)N1CCCC1C(=O)NCc1ccccc1Cl (stereo not given)	nt	nt	10%	nt	nt	nt
CCOc1cc(/C=C(/C#N)c2nc3ccccc3[nH]2)ccc1Oc1ccc([N+](=O)[O-])cn1	?	13µM*	?	-13%	?	0%
C#CC(c1ccccc1)(c1ccccc1)n1ccnc1	-16	?	15%	3%	23µM*	-9%
Cc1nc(N2CCN(c3ccccn3)CC2)c2c(C)c(C(=O)Nc3c(C)cc(Br)cc3C)sc2n1	?	?	4%	-8%	?	1%
O=C(NCc1ccc(F)cc1)c1ccnc(-c2nnc3ccc(Nc4ccccc4)nn23)c1	nt	nt	11%	nt	nt	nt
Cc1cc(C)c2nc(Cl)c(CN(Cc3ccco3)C(=O)Nc3ccccc3C)cc2c1	65	5.2µM*	7%	5µM*	4.6µM*	5.6µM*
Cc1cccc(-c2c3c(=O)n(C)c(=O)n(C)c3cn2C(C)(C)C)c1	7	-19%	-25%	-22%	-11%	-8%
CCCNC(=O)C1(C)CCN(Cc2cccc(OC(=O)c3ccccc3)c2)C1 (stereo not given)	-23	-6%	?	0%	1%	11%
COC(=O)c1c(NC(=O)CCl)sc(C(=O)N2CCOCC2)c1C	-98*	?	-10%	7.3µM*	5.2µM*	18µM*

Screens from PubChem.
